Tau fluor counter: counter-screen for tau fibril formation inhibitors. Potency, µM (doses to about 57.7 µM). 280,000 tested, 0.93% active. tau K18 P301L Alexa594 fluorescence, heparin fibrillization. AID 1463; also: nearly all actives have a fitted effect of over 55% in size
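Human K18 P301L tau (15 uM unlabeled plus 0.24 uM Alexa 594-labeled, final) in 100 mM sodium acetate pH 7 was mixed with compound and 20 uM heparin and incubated 6 hr at 37 C.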
TexasRed fluor: Texas Red fluorescence interference in TRb-SRC2 counter-screen. TRb/SRC2 Texas Red total fluorescence interference. Potency, µM (series often up to 106 µM). 280,000 tested, 0.29% active; active = well fitted curve in either direction with a large enough effect; inconclusive = small, poorly fitted or top-dose-only effect
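Human TRβ ligand-binding domain (0.6 uM) and Texas Red SRC2 peptide (20 nM) in Tris buffer with 1 uM T3 and 5% DMSO were incubated with pinned compound for 5 hr at ambient temperature. Total fluorescence was computed as S + 2P (555/632 nm).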
Tau ThT inhib: inhibitors of human tau fibril formation, thioflavin T binding; P10636; recombinant tau K18 P301L (four-repeat tau fragment), heparin-induced fibrillization, ThT fluorescence; Potency, µM (highest dose often 57.4 µM), hits mostly inhibitors; 270,000 tested, 2.1% active; AID 1460; also: nearly all actives have a fitted effect of over 55% in size
Target sequence (P10636 561-689 P618L limits assumed): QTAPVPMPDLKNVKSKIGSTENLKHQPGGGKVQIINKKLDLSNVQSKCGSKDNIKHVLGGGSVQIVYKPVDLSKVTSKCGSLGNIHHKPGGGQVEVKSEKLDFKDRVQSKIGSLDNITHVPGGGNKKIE
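Aggregation was driven by heparin (20 uM final) acting on recombinant tau […] bearing P301L in 100 mM sodium acetate pH 7; fibrils were detected with Thioflavin T.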
TRb-SRC2 inh: inhibitors of human thyroid hormone receptor beta-SRC2 interaction. P10828. Potency, µM (top dose mostly 106 µM), most hits filed as inhibitors. TRbeta-SRC2 peptide binding, fluorescence polarization; receptor liganded with 1 µM T3. AID 1469. 280,000 tested, 0.065% active; also: nearly all actives have a fitted effect of over 50% in size
Target sequence (P10828 whole entry, looked up): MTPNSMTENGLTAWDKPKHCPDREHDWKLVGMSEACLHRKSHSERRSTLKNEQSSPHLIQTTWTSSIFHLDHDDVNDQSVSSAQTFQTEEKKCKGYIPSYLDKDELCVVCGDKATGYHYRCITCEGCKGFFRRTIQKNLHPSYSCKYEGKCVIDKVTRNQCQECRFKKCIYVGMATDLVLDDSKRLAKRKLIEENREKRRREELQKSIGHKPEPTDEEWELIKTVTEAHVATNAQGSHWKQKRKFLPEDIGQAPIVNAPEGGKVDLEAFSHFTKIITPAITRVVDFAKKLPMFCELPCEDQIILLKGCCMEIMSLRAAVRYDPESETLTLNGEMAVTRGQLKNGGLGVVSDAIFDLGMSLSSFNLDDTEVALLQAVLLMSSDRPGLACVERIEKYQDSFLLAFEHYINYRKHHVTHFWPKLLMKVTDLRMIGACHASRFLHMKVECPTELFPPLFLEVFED
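Decrease in fluorescence polarization of 20 nM Texas Red SRC2 coactivator peptide flagged inhibition of its binding to 0.6 uM TRb LBD; 1 uM T3 included, incubation 5 hr, ex 555/em 632 nm.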
Tau FP inhib: blocks human tau fibril formation measured by polarization. Potency, µM (titrated, usually from 57.7 µM), most hits filed as inhibitors. K18 P301L tau heparin fibrillization, Alexa594 FP, 6 h. 280,000 tested, 0.39% active. AID 1468. P10636; also: nearly all actives have a fitted effect of over 55% in size
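Read-out: fluorescence polarization of Alexa 594-labeled tau (0.24 uM), 555 nm excitation, 632 nm emission. Mixtures held 15 uM unlabeled K18 P301L, compound and 20 uM heparin, pH 7 acetate buffer, incubated 6 hr at 37 C.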
Of the large screens only hits and unclear results are named; the others gave an inactive call; [ ] = dose if it differs, or a comment. The list is not random: actives were taken first. Their share in the collection is about 3%. Unless noted, calls follow the shape of the dose curve; as a rule, active = well fitted curve in the direction sought with a large enough effect; inconclusive = small, poorly fitted or top-dose-only effect, or another doubt; inactive = no such curve, though single readings can be large; an effect the other way counts as inactive or inconclusive.

O=C(CCCCCNC(=O)c1ccccc1)N=Nc1c(O)[nH]c2c(Br)cc(Br)cc12	Tau fluor counter inconclusive, Tau ThT inhib 6.3µM
O=c1cc(-c2ccccc2)n2c(SCc3c(F)cccc3Cl)nnc2[nH]1	none
O=C(N/N=C/c1ccc(O)c([N+](=O)[O-])c1)C1CC1(c1ccccc1)c1ccccc1 (stereo unspecified)	Tau fluor counter inconclusive, Tau ThT inhib 14.1µM
Oc1ccc(Nc2nc(-c3cccs3)cs2)cc1	Tau fluor counter 11µM[quencher], Tau ThT inhib inconclusive
CC(=O)Nc1ccc(N=Nc2ccccc2)cc1	Tau ThT inhib 13µM
COc1c(O)ccc(/C=C(\C#N)c2nc3ccccc3[nH]2)c1[N+](=O)[O-]	Tau fluor counter inconclusive, Tau ThT inhib 7.1µM
CC[C@H](C)[C@H](NC(=O)[C@H](CC(=O)O)NC(=O)[C@H](CC(C)C)NC(=O)[C@H](NC(C)=O)C(c1ccccc1)c1ccccc1)C(=O)N[C@H](C(=O)N[C@@H](Cc1c[nH]c2ccccc12)C(=O)O)[C@@H](C)CC	none (no result: Tau fluor counter, Tau ThT inhib, Tau FP inhib)
COc1cc2c3c(c1)/C(=C1/SC(NC(C)=O)=NC1=O)C(=O)N3C(C)(C)C=C2C	Tau fluor counter 14.1µM[quencher], Tau ThT inhib 15.8µM, Tau FP inhib inconclusive
COC(=O)c1ccccc1NC(=O)CSc1nnc2cc(C)c3cc(C)cc(C)c3n12	none
O=C(Nc1ccc(N2CCN(C(=O)c3ccco3)CC2)cc1)c1ccco1	Tau ThT inhib inconclusive
CCOC(=O)CN1C(=O)S/C(=C/c2ccc(OC)c([N+](=O)[O-])c2)C1=O	none
N#Cc1c(/N=C/c2ccco2)sc2c1CCCCC2	Tau ThT inhib 4.5µM
N#C/C(=C/c1ccccc1Cl)c1nc(-c2cc3ccccc3oc2=O)cs1	TexasRed fluor inconclusive
COc1ccc(Nc2ccc3cc(S(=O)(=O)N4CCCC4)ccc3n2)cc1OC	Tau fluor counter 11.2µM[quencher], Tau ThT inhib inconclusive
CCOc1ccc(C(c2c(O)cc(C)n(Cc3ccco3)c2=O)N2CCCCC2)cc1 (stereo unspecified)	Tau ThT inhib inconclusive
CCC(CO)Nc1ccc(-c2nn(C)c(=O)c3ccccc23)cc1[N+](=O)[O-] (stereo unspecified)	Tau ThT inhib 25.1µM
Cc1ccc(C)c(NC(=O)CN(CCc2ccccc2)S(=O)(=O)c2ccccc2)c1	none
ClC(Cl)(c1nnnn1-c1ccccc1)c1nnnn1-c1ccccc1	Tau ThT inhib 11.2µM, Tau FP inhib 31.6µM
CC12CCC=CC1C(c1ccc(/C=C/c3ccccc3)cc1F)N(Cc1ccccc1)C2=O (stereo unspecified)	none (no result: Tau fluor counter, Tau ThT inhib, Tau FP inhib)
CCOc1ccc(NC(=S)/C(=C(\[O-])c2ccc(C)c([N+](=O)[O-])c2)[n+]2ccccc2)cc1	Tau ThT inhib 25.1µM
Cc1csc2nc(-c3cccc(NC(=O)C(C)C)c3)cn12	none
OCC1O[C@H](O)C(Cl)C(O)C1O (stereo partly specified)	none
COc1ccccc1NC(=O)N1CC=C(c2c[nH]c3ccccc23)CC1	Tau fluor counter inconclusive, Tau ThT inhib inconclusive
COc1ccccc1Nc1nc(-c2cccs2)cs1	Tau fluor counter inconclusive, Tau ThT inhib 14µM
Cc1cc(C)c(S(=O)(=O)/N=C2/C=C(SCC(=O)O)C(=O)c3ccccc32)cc1C	Tau fluor counter inconclusive, Tau ThT inhib 7.08µM, TRb-SRC2 inh inconclusive, Tau FP inhib 10µM
Cc1ccc(NC(=S)/C(=C(\[O-])c2ccc(Cl)s2)[n+]2cccc(CO)c2)cc1C	Tau ThT inhib inconclusive
N#Cc1c(/N=C/c2cccs2)sc2c1CCC2	Tau ThT inhib 2.8µM
CCOC(=O)c1c(C)oc2c1c(C(c1ccncc1)N1CCOCC1)c(O)c1ccccc12 (stereo unspecified)	Tau fluor counter inconclusive, Tau ThT inhib 14µM
COC(=O)c1ccc(NC(=O)C(C)Sc2nc(=O)cc(N)n2CCc2ccccc2)cc1 (stereo unspecified)	Tau fluor counter inconclusive, TexasRed fluor 17.8µM[quencher]
CC(=O)[C@@H]1[C@@H]2C(=O)N(Cc3ccccc3)C(=O)[C@@H]2C2c3ccccc3C=CN21 (stereo partly specified)	Tau ThT inhib inconclusive
O=C(/C=C/c1ccc2c(c1)OCCO2)c1ccccc1	Tau ThT inhib inconclusive, Tau FP inhib inconclusive
CCN(CC)S(=O)(=O)c1ccc(C(=O)/C=C/c2ccc(-c3ccc([N+](=O)[O-])cc3)o2)cc1	Tau fluor counter inconclusive, Tau ThT inhib inconclusive
CCCCOc1[nH]c2nc(-c3ccco3)n(Cc3ccco3)c(=N)c2c1C#N	Tau fluor counter inconclusive, Tau ThT inhib 22µM
CC1CCCN(CCCNC(=O)c2ccc3c(c2)N(Cc2cccc(Cl)c2)C(=O)c2ccccc2S3(=O)=O)C1 (stereo unspecified)	Tau fluor counter inconclusive
CC1=C(C(=O)Nc2ccccc2)C(c2ccccc2[N+](=O)[O-])NC(=O)N1 (stereo unspecified)	Tau fluor counter inconclusive, Tau ThT inhib 25.1µM, Tau FP inhib inconclusive
Cc1ccc[n+](-c2nc([O-])sc2/C=N/Nc2ccc([N+](=O)[O-])cc2)c1	Tau ThT inhib 14µM
Cc1ccc(Cl)cc1-n1c(=O)cc(N2CCN(c3ccccc3)CC2)[nH]c1=O	none
CCOc1cc(/C=C(\C#N)c2[nH]nc(N)c2C#N)ccc1O	Tau fluor counter inconclusive, Tau ThT inhib 14µM
CCOc1cc(-c2cc(-c3ccc(C)cc3)nc(N)c2C#N)ccc1O	Tau fluor counter inconclusive
O=C(NNc1nc2c(F)cccc2s1)c1cc(=O)c2ccccc2o1	Tau fluor counter inconclusive, Tau ThT inhib 5µM
CCOc1ccc(NC(=O)NCc2ccc3c(c2)CCN3C(C)=O)cc1	Tau ThT inhib inconclusive
Nc1ccccc1NC1CCCCC1	Tau fluor counter inconclusive, Tau ThT inhib 22µM
CN(Cc1ccco1)c1ccnc(-c2ccoc2)n1	Tau fluor counter inconclusive, Tau ThT inhib 22.4µM, Tau FP inhib inconclusive
CCOc1cc(/C=N/Nc2nc(-c3cccs3)c(NC(C)=O)s2)ccc1O	Tau fluor counter inconclusive, Tau ThT inhib 25µM
Cc1ccc(C)c(Cn2c(C3CC(=O)N(c4ccccc4C)C3)nc3ccccc32)c1 (stereo unspecified)	none
CCNc1ccc(Br)cc(C(=O)/C=C/c2c(Cl)cccc2Cl)c1=O	Tau fluor counter inconclusive, Tau ThT inhib 12.6µM, Tau FP inhib inconclusive
